Compound activity (PubChem)
D2 ag-1: activates the human D2 dopamine receptor; P14416; DiscoveRx PathHunter D2 beta-arrestin, luminescence, 90 min; 100% = 57 uM dopamine signal; activation, % (no concentration beside the values); actives 0.084% (n = 360,000); AID 624465; in the data active = activation above about 40%; inconclusive = between about 15% and that limit
Target sequence (P14416 whole entry, looked up): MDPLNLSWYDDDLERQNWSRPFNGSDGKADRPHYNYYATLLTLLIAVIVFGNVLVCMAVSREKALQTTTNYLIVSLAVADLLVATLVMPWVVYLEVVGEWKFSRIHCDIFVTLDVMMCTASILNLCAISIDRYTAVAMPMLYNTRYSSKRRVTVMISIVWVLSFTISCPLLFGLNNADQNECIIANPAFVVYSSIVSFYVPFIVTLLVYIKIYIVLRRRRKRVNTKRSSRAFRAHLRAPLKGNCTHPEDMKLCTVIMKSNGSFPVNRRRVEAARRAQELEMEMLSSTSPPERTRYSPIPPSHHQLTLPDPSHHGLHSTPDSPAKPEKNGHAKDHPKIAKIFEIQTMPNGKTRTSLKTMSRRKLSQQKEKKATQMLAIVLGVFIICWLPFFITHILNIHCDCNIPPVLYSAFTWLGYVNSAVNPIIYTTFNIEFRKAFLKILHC
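Agonist mode: compounds alone added to overnight-plated D2 PathHunter cells for 90 min at 37 C, with 57 uM final dopamine (EC100) defining full response. Beta-arrestin recruitment detected by chemiluminescent reagent, read after 1 h at ambient temperature.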
D2 PAM-1: human D2 receptor positive allosteric modulation; P14416; AID 624464; DiscoveRx D2 beta-arrestin cells, luminescence, 90 min; 100% = 57 uM dopamine signal; actives 0.23% (n = 360,000); potentiation, % (test concentration not listed); in the data active = potentiation above about 50%; inconclusive = mostly about 30% to 49%
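PathHunter D2 cells, attached overnight at 37 deg C, received compound in DMSO plus dopamine at EC20 (50 nM final) for 90 min at 37 deg C. Beta-arrestin recruitment was read as luminescence after 1 h with detection reagent at ambient temperature.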
D2 antagonist: D2 dopamine receptor (human) antagonism. P14416. HEK293 TREx D2 cells, calcium flux, dopamine EC80. inhibition, % at 10 µM. actives 2% (n = 340,000); in the data active = inhibition above about 30%; inactive = below that, where a call was filed
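Dopamine at EC80 is the agonist stimulus; test compounds precede it by 180 s. Calcium flux read kinetically in a force-coupled, inducible HEK293 T-REx D2 cell line.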
D2 ag-2: activates the human D2 dopamine receptor; activation, % at 2 µM; AID 485358; actives 0.53% (n = 340,000); P14416; HEK293 T-REx D2 cells, calcium flux agonist mode;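 active = activation over 3 SD above normal in the single-dose calcium agonist read, cut at about 30% in these data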
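Agonism is scored from calcium flux in a force-coupled, inducible HEK293 cell line expressing D2, read kinetically for 180 s after compound addition against dopamine controls.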
D2 PAM-2: D2 dopamine receptor (human) potentiation; AID 485347; potentiation, % at 10 µM; P14416; HEK293 T-REx D2, calcium flux, EC20 dopamine potentiation; actives 0.34% (n = 340,000);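 active = potentiation over 3 SD above the plate norm, cut at about 30% in these data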
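Tetracycline-induced HEK293 T-REx cells force-coupled to calcium signalling expressed D2; compounds were pin-added after a 10 s baseline, read kinetically 180 s, then an EC20 dopamine challenge followed with a further 180 s calcium read.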
Hits are given with their value; – = inactive; ? = inconclusive; · = no result shown. This is a sample that favours compounds with a hit; in the whole collection about 2.4% have one here.

SMILES	D2 ag-1	D2 PAM-1	D2 antagonist	D2 ag-2	D2 PAM-2
Cc1ccc(CNC(=O)C(C)OC(=O)c2ccco2)cc1 (centres undefined)	–	–	–	–	–
COc1ccc(Nc2nc(C)nc3c2nnn3Cc2ccccc2)cc1OC	–	–	–	–	35
Cc1ccnc(SCCn2c(N3CCCCC3)nc3c2c(=O)[nH]c(=O)n3C)n1	·	·	–	–	30.8
COc1ccccc1C(CNC(=O)c1ccc(-c2ccccc2Cl)o1)N1CCCC1 (centres undefined)	–	–	–	–	–
O=C(NCCS(=O)(=O)N1CCN(c2ccccc2)CC1)C1CC(=O)N(c2ccc(F)cc2)C1 (centres undefined)	–	–	32.5	–	–
O=C(Nc1ccc2oc(-c3ccccc3)nc2c1)c1cc(-n2cnnc2)ccc1Cl	–	–	·	·	·
COc1ccc(CCNc2ccc(S(=O)(=O)N3CCN(C)CC3)cc2[N+](=O)[O-])cc1	–	–	65	–	–
Cc1ccc(NC(=O)Cc2ncc(C(F)(F)F)cc2Cl)cc1Cl	–	–	44	–	–
CC(=O)NC/C(C)=N\Nc1ccc([N+](=O)[O-])cc1	–	–	–	–	–
CCN(CC)CCNC(=O)c1ccc(N2CCCCC2)c(NS(=O)(=O)c2ccc(C)cc2)c1	–	–	56	–	–
CCCCOc1ccc(Cl)cc1CSc1nnc(CC)n1N	–	–	35.5	–	·
O=C1c2ccccc2C(=O)N1CCc1nc2ccccc2c(=O)n1Cc1ccco1	–	–	40	–	–
Cc1cccc(-c2nc(C)c(CCNC(=O)C(=O)Nc3cccc(Cl)c3C)s2)c1	·	·	·	–	–
O=C(CCN1CCN(CC(=O)Nc2ccccc2F)CC1)Nc1ccccc1F	–	–	–	–	–
COc1cc(C(=O)NCCC(=O)NC(C)CCc2ccccc2)cc(OC)c1OC (centres undefined)	–	–	–	–	33
COc1ccc(CCNC(=O)c2n[nH]c3ccccc23)cc1	–	–	42	–	–
CCOc1ccccc1Nc1nc(-c2cccc(Cl)c2)c2c(n1)-c1ccccc1OC2	·	·	·	·	–
Cc1ccc(NC(=O)CN2CCC(NC(=O)c3cccc(F)c3)CC2)cc1C	–	–	–	–	–
Cc1cc(C)c2c(=O)c3c(oc2c1)C(=O)N(Cc1ccc(F)cc1)C3c1cccc(O)c1 (centres undefined)	·	·	·	–	–
CCN(CC(=O)Nc1ccc2c(c1)OCCO2)C(=O)COc1cc(C)ccc1Cl	–	–	33.2	–	–
Cn1cccc1/C=N/n1c(-c2ccco2)n[nH]c1=S	–	–	–	–	–
COCCSc1ccccc1C(=O)NCC1CCCO1 (centres undefined)	–	–	34	–	–
CN(C)c1ncnc2c1ncn2[C@H]1CN(Cc2ccc3c(c2)OCO3)C[C@@H](CO)O1	–	–	·	·	·
Cn1c(=O)c(=O)n(C)c2cc(NC(=O)c3cccc(F)c3)c(Cl)cc21	·	·	·	·	–
CCN(CCNc1ccc(Cl)cc1[N+](=O)[O-])C(=O)c1cc([N+](=O)[O-])c(N(C)C)cc1OC	–	–	34	–	–
SMILES	D2 ag-1	D2 PAM-1	D2 antagonist	D2 ag-2	D2 PAM-2
CCC1C(=O)N=C(SCC(=O)Nc2cccc3ccccc23)NC1=O (centres undefined)	–	–	–	–	–
Fc1ccccc1CNc1ncnc2sccc12	–	–	–	–	–
CNc1nc(CC(C)=O)ns1	–	–	–	–	–
Clc1ccc(/C=C\c2nccc3c2[nH]c2ccccc23)cc1	–	–	66	–	–
O=C1/C(=C/c2ccncc2)SC(=S)N1Nc1ccccc1	–	–	–	–	–
COc1ccc(N2CCN(C(CNC(=O)C(=O)NCc3ccc(F)cc3)c3cccnc3)CC2)cc1 (centres undefined)	·	·	·	–	–
O=C(CSc1ncc(-c2ccccc2)nn1)NCc1ccco1	–	–	–	–	–
COc1ccc2nc3cc(Cl)ccc3c(Nc3cc(C(C)C)c(O)cc3C)c2c1	–	–	31.3	–	–
CN(C)S(=O)(=O)c1ccc2c(c1)N(CC(=O)NCc1ccc(F)cc1)C(=O)CS2	·	·	·	–	–
O=C(CSc1ncc(-c2ccccc2)n1C1CCCC1)N1CCc2ccccc21	–	–	31	–	–
Cc1ccc(N2CC(NC(=O)c3ccc(S(=O)(=O)N(C)C)cc3)CC2=O)cc1C (centres undefined)	·	·	·	–	–
